Source: PubChem BioAssay
DT40 TDP1 CPT: growth inhibition of DT40 Tdp1-/-;hTDP1 cells with camptothecin (screen for TDP1 inhibitors). chicken DT40 Tdp1-/-;hTDP1 cells + 20 nM CPT, ATP luminescence, 48 h. Potency, µM (doses to about 46.2 µM), for inactives: at the top dose activity change, negative = growth inhibition, actives largely listed as inhibitors. 12% of 420,000 active; also: potency is read from the fitted curve at half-maximal effect; nearly all actives have a fitted effect of over 55% in size
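Chicken DT40 Tdp1-/- cells complemented with human TDP1, 400 cells/well, exposed to compounds plus 20 nM camptothecin for at least 48 h at 37 C; viability read as ATP content by CellTiter-Glo luminescence.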
DT40 TDP1 no CPT: qHTS for Inhibitors of human tyrosyl-DNA phosphodiesterase 1 (TDP1): qHTS in cells in absence of CPT. DT40 Tdp1-/- hTDP1 cells, no CPT, ATP luminescence, 48 h. 15% of 420,000 active. Potency, µM (titrated, usually from 46.2 µM), for the others: at the top dose activity change, negative = growth inhibition, hits mostly inhibitors; also: potency is read from the fitted curve at half-maximal effect; nearly all actives have a fitted effect of over 55% in size
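DT40 Tdp1-/-;hTDP1 cells, no CPT (DMSO vehicle only), 400 cells/well; compounds pin-transferred; ≥48 hr, 37 °C; CellTiter-Glo 30 min RT dark, luminescence read.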
HT1080-NT tox: kills 2HG-producing HT-1080-NT fibrosarcoma cells | HT-1080-NT fibrosarcoma viability, CellTiter-Glo ATP luminescence, 48 h | Potency, µM (highest dose often 46.1 µM), for the others: at the highest dose activity, negative = less viability, hits mostly cytotoxic | 1.6% of 360,000 active;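 also: NT is the 2HG producing partner of a matched IDH1 knockdown line; potency is read from the fitted curve at half-maximal effect; 0% = DMSO-treated cells and -100% = media-only wells without cells; nearly all actives have a fitted effect of over 55% in size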
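750 cells/well, RPMI + 5% FBS; 2 h settle, compound pin-transfer, 48 h at 37 degrees C. CellTiter-Glo 10 min RT, luminescence. Normalized to DMSO and media-only wells.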
IL-1B inflam inh: inflammasome signaling inhibition, IL-1 beta readout. THP-1 LPS/ATP IL-1B secretion, AlphaLISA, 16 h; active compounds read low. activity change, % at 57.5 µM. 4.7% of 360,000 active; in the data active = activity change below about -50%; inconclusive = mostly about -30% to -49%
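THP-1 cells pretreated 1 hr with compounds (up to 57.5 uM final), then stimulated with LPS (250 ng/mL final) plus ATP (1.25 mM final); secreted IL-1B measured by AlphaLISA after 16 hr, decreased signal indicating inhibition.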
ELG1 repair inh: ELG1-dependent DNA repair inhibition | 2.3% of 330,000 active | Potency, µM (highest dose often 46.1 µM), without a hit: at the highest dose activity change, negative = inhibition, hits mostly inhibitors | HEK293T ELG1-luciferase reporter, luminescence, 16 h; DNA damage induced by 5-fluorouridine; also: potency is read from the fitted curve at half-maximal effect; nearly all actives have a fitted effect of over 55% in size
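DMSO vehicle served as the neutral condition. Each well held 2,000 cells given 5-fluorouridine plus compound; after 16 hr at 37 °C/5% CO2, ONE-Glo was added and luciferase measured 30 min later.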
HT1080 IDH1KD tx: kills HT-1080 cells with IDH1 knockdown. Potency, µM (highest dose often 46.1 µM), for inactives: at the highest dose activity, negative = toxicity, hits mostly cytotoxic. 2% of 360,000 active. AID 686971. HT-1080 IDH1 knockdown viability, ATP luminescence, 48 h;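 also: potency is read from the fitted curve at half-maximal effect; 0% = DMSO wells and -100% = cell-free medium wells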
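HT-1080-IDH1KD cells (IDH1 knocked down), 750/well in RPMI with 5% FBS, treated with compound 48 h at 37 degrees C. Viability by CellTiter-Glo luminescence, normalised to DMSO and no-cell wells; concentration-response curves classed.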
* = called active by the depositor; ? = inconclusive; . = not tested or not shown; ! = repeats disagree; [ ] = dose if it differs, or a comment. Sampled rows, rich in hits. Any-hit rate of the full collection: about 19%. Unless noted, calls follow the shape of the dose curve; as a rule, active = well fitted curve in the direction sought with a large enough effect; inconclusive = small, poorly fitted or top-dose-only effect, or another doubt; inactive = no such curve, though single readings can be large; an effect the other way counts as inactive or inconclusive. Unless noted, % is scaled to controls: 0 for no effect and ±100 for the full control effect.

SMILES	DT40 TDP1 CPT	DT40 TDP1 no CPT	HT1080-NT tox	IL-1B inflam inh	ELG1 repair inh	HT1080 IDH1KD tx
COc1ccc(CCC(=O)Nc2cccc(S(=O)(=O)N3CCCCCC3)c2)cc1OC	?	15µM*	-9%[9.24 µM]	-23	?	-20%
Cc1ccc(NC(=O)N2CCc3c(sc4c3CCCC4)C2c2ccccc2)cc1F (stereo not drawn)	?	15µM*	.	.	.	.
C/C=C(/C)C(=O)O[C@@H]1[C@H](OC(C)=O)c2c(ccc3ccc(=O)oc23)OC1(C)C	?	16µM*	-2%	0	0%	-7%
COC(=O)c1cccc(CC2(C)C(=O)Nc3ccc(OC(F)(F)F)cc32)c1 (stereo not drawn)	?	?	-14%	12	.	?
CC(=O)OCC1OC(n2ccc3ccccc32)C(OC(C)=O)C(OC(C)=O)C1OC(C)=O (stereo not drawn)	?	?	18%	1	-5%	22%
Cc1cc(C(=O)CCl)c(C)n1CCc1ccc(Cl)cc1	-99%	3.7µM*	15µM*	-96*	?	8.2µM*
CCN(CC)S(=O)(=O)c1ccc(C(=O)OCC(=O)NCc2ccco2)cc1	?	-27%	-16%	17	5%	-22%
COc1cccc(C(=O)NC2CCCC2)c1	-2%	-9%	-13%	-3	?	0%
CC(C)(C)c1ccc(C(=O)N2CCC(C(=O)NC3CCCCCC3)CC2)cc1	?	21µM*	-26%	?	?	-12%
Cc1cc(C(=O)N(C2CCCCC2)C2CCCCC2)no1	13µM*	8.2µM*	0%	-13	?	-21%
CC1(C)S[C@@H]2[C@H](NC(=O)COc3ccccc3)C(=O)N2[C@@H]1C(=O)OCc1cccc2cccnc12	12%	-13%	.	.	.	.
O=C1c2ccccc2C(=O)c2c1ccc1c(=O)n(C3CCCCC3)[nH]c21	?	23µM*	-17%	-11	21µM*	-14%
OCCN1CCN(Cc2cc(Cl)c3cccnc3c2O)CC1	?	?	5µM*	72	-17%	3.2µM*
O=S(=O)(Nc1c(O)ccc2ccccc12)c1ccccc1	?	16µM*	-6%	-15	.	-10%
CCc1ccc(-n2nc(C)c3c(C)cc(=O)n(CC(=O)Nc4ccccc4C(=O)OC)c32)cc1	-15%	-4%	.	.	.	.
CCNC(=O)C1CCCN(C(=O)c2ccc(F)c(Cl)c2)CC1 (stereo not drawn)	0%	-6%	23%	48	.	3%
CN(C(=O)COC(=O)c1ccc2c(c1)OCCO2)C1CCCCC1	-1%	3%	6%	18	?	2%
COc1ccc(N(C(=O)c2ccncc2)S(=O)(=O)c2ccc(F)cc2)cc1	.	.	.	.	4%	.
O=c1cc(-c2ccc(O)cc2)oc2c(O)c(O)c(O)c(O)c12	23µM*	?	2%	-3	-22%	-3%
Cc1ccccc1NC(=O)Nc1nc(CN(C)C)cs1	0%	3%	-2%	-2	.	4%
CCOC(=O)N1CCN(C/C(C)=C/c2ccccc2)CC1	-8%	-24%	11%	-14	27%	2%
O=C(NC(NC(=S)Nc1ccc(Cl)cc1Cl)C(Cl)(Cl)Cl)c1cccc([N+](=O)[O-])c1 (stereo not drawn)	7.3µM*	5.8µM*	?	-102*	21%	?
Cc1cccc(OCCSc2nc3ccccc3n2CC(=O)N2CCOCC2)c1	-12%	-12%	.	.	.	.
C/C(=N\NC(=S)NCc1ccccc1)c1ccc(Br)cc1	?	?	-17%	-6	?	-22%
Cc1ccn2c(C(=O)CSc3ccc(Cl)cc3)c(C)nc2c1	23µM*	21µM*	-2%	14	?	-3%
SMILES	DT40 TDP1 CPT	DT40 TDP1 no CPT	HT1080-NT tox	IL-1B inflam inh	ELG1 repair inh	HT1080 IDH1KD tx
Cc1ccc(NC(=O)C(=O)NCC(c2cccnc2)N2CCOCC2)cc1C (stereo not drawn)	-23%	?	.	.	.	.
Cc1nc(CSc2nc3[nH]ncc3c(=O)n2-c2ccccc2)cs1	-13%	-3%	-6%	9	-5%	-17%
CC(C)(C)c1ccc(CCC2OCC(C[N+]3(C)CCOCC3)O2)cc1 (stereo not drawn)	1.8µM*	2.1µM*	1%	.	-9%	16%
CC(=O)N1CCc2cc(S(=O)(=O)NC(CC(C)C)C(=O)NCc3ccccc3Cl)ccc21 (stereo not drawn)	-4%	-12%	.	.	.	.
CN(C)CCN(Cc1ccccc1)C(c1cc2ccccc2o1)c1nnnn1C(C)(C)C (stereo not drawn)	16µM*	?	?	-54*	.	?
O=C(OC(C(=O)N1CCOCC1)c1ccccc1)c1c2c(nc3ccccc13)CCCC2 (stereo not drawn)	?	14µM*	.	.	.	.
Cc1ccn2c(=O)cc(COc3ccc(NC(=O)COc4ccccc4)cc3)nc2c1	8%	4%	.	.	.	.
CC(C)c1ccc(NC(=O)Nc2nc(C(N)c3ccccc3Cl)cs2)cc1 (stereo not drawn)	13µM*	10µM*	?	-77*	.	?
CC(C)(C)OC(=O)C[C@@H]1C/C=C\C[C@@H](CC(=O)N(CCO)Cc2ccccc2)C(=O)N[C@H](Cc2c[nH]c3ccccc23)COC1=O	-16%	?	-4%	-21	?	-9%
COC(=O)C1C=CC(OC2OC(COC(C)=O)C(OC(C)=O)C(OC(C)=O)C2OC(C)=O)n2c(=O)n(-c3ccccc3)c(=O)n21 (stereo not drawn)	0.73µM*	0.82µM*	?	-10	.	5.8µM*
CCc1nc2ccccc2n1CCCCOc1cccc(C)c1	?	23µM*	.	.	.	.
O=C(NC(=S)Nc1ccc2c(c1)OCO2)c1ccccc1	-3%	0%	-8%	-22	?	-12%
